The structures appear in SMILES notation. Records with an inconclusive call do not appear. Entries that show only a call come without a potency. Activity calls are given as the source filed them. Calls come from the whole dose curve; as a rule, active = well fitted inhibition curve with a large enough effect; inconclusive = small, poorly fitted or top-dose-only effect; inactive = flat fitted curve, though single readings scatter.
Potency is the fitted concentration of half-maximal effect.

One test relates to TAB109. Description: qHTS profiling for inhibitors of Plasmodium falciparum proliferation (AID 504749). Note: nearly all actives have a fitted effect of over 60% in size. Particulars: P. falciparum in erythrocytes, SYBR Green DNA, 72 h; series mostly up to 28.7 µM. An outline of the steps: (§1)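 Three-day growth assay of blood-stage parasites in erythrocytes (0.3% parasitemia, 2.5% hematocrit) at 37 C, 5% CO2, quantified by SYBR Green DNA staining after overnight detergent lysis.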
In general terms: qHTS replaces the single test concentration by a dilution series.
On to `CCCN(CCC)S(=O)(=O)c1ccc(C(=O)O)cc1`, for which the Potency result was “inactive”.

In the case of `CC(C)Cc1ccc(CC(=O)O)cc1`, the Potency entry is “inactive”.

As for `c1ccc(CC2=NCCN2)cc1`, the Potency result is “inactive”.

On to `OCc1ccccn1`, for which the Potency entry was “inactive”.

With `Cc1cc(C)cc(OCC2CNC(=O)O2)c1` (stereo not given), the Potency result is “inactive”.

Regarding `CC(=O)NCCCCCC(=O)O`, the Potency entry is “inactive”.

As for `O=C1C(CCS(=O)c2ccccc2)C(=O)N(c2ccccc2)N1c1ccccc1` (stereo not given), the Potency result was “inactive”.

Take `CC(=O)Nc1ccc(OCC(O)CNC(C)C)cc1` (stereo not given): the Potency result is “inactive”.

As for `NS(=O)(=O)c1ccc(Cl)c(S(N)(=O)=O)c1`, the Potency result was “inactive”.

With `CC[C@H](c1ccc(O)cc1)[C@@H](CC)c1ccc(O)cc1`, the Potency entry is “inactive”.

For `C/C=C/C=N/NC(=O)c1ccncc1`, the Potency result is “inactive”.

As for `CCOc1ccccc1C(N)=O`, the Potency result was “inactive”.

`NCCNc1cccc2ccccc12`: the Potency entry was “inactive”.

Turning to `CC1(COc2ccc(CC3SC(=O)NC3=O)cc2)CCCCC1` (stereo not given), the Potency result was “inactive”.

For `O=C(Oc1cccc2cccnc12)c1ccccc1`, the Potency result was “inactive”.

Regarding `O=C(O)P(=O)(O)O`, the Potency result is “inactive”.

With `Nc1ccc(C(=O)NCC(=O)O)cc1`, the Potency result is “inactive”.

As for `C#C[C@]1(O)CC[C@H]2[C@@H]3CCc4cc(OC)ccc4[C@H]3CC[C@@]21C`, the Potency entry was “inactive”.

For the compound `O=C(Nc1ccc([N+](=O)[O-])cc1)Nc1ccc([N+](=O)[O-])cc1`, the Potency entry was “inactive”.

Regarding `O=C(O)Cc1csc(-c2ccc(Cl)cc2)n1`, the Potency entry is “inactive”.

Consider `COc1cc([C@H]2Oc3cc([C@H]4Oc5cc(O)cc(O)c5C(=O)[C@@H]4O)ccc3O[C@@H]2CO)ccc1O`, for which the Potency result was “inactive”.

For the compound `CCNC(=O)NCc1cccc(Cl)c1`, the Potency entry is “inactive”.

A further test concerns TAB113. Described as above. Particulars: P. falciparum in erythrocytes, SYBR Green DNA, 72 h; series mostly up to 28.7 µM. In short, it runs like this:
as §1
In the case of `CCCN(CCC)S(=O)(=O)c1ccc(C(=O)O)cc1`, the Potency entry was “inactive”.

For the compound `CC(C)Cc1ccc(CC(=O)O)cc1`, the Potency entry was “inactive”.

On to `c1ccc(CC2=NCCN2)cc1`, for which the Potency result is “inactive”.

Consider `CC(C)[N+](C)(C)CC(O)COc1cccc2ccccc12` (stereo not given), for which the Potency result was “inactive”.

Consider `OCc1ccccn1`, for which the Potency entry is “inactive”.

For `Cc1cc(C)cc(OCC2CNC(=O)O2)c1` (stereo not given), the Potency result was “inactive”.

Take `CC(=O)NCCCCCC(=O)O`: the Potency entry was “inactive”.

For `O=C1C(CCS(=O)c2ccccc2)C(=O)N(c2ccccc2)N1c1ccccc1` (stereo not given), the Potency entry is “inactive”.

For the compound `CC(=O)Nc1ccc(OCC(O)CNC(C)C)cc1` (stereo not given), the Potency result was “inactive”.

Regarding `NS(=O)(=O)c1ccc(Cl)c(S(N)(=O)=O)c1`, the Potency result is “inactive”.

Consider `CC[C@H](c1ccc(O)cc1)[C@@H](CC)c1ccc(O)cc1`, for which the Potency entry is “inactive”.

`C/C=C/C=N/NC(=O)c1ccncc1`: the Potency result was “inactive”.

Regarding `CCOc1ccccc1C(N)=O`, the Potency result is “inactive”.

Regarding `CC1(COc2ccc(CC3SC(=O)NC3=O)cc2)CCCCC1` (stereo not given), the Potency result was “inactive”.

For `O=C(Oc1cccc2cccnc12)c1ccccc1`, the Potency result was “inactive”.

As to `O=C(O)P(=O)(O)O`, the Potency entry is “inactive”.

For `CN1CCN(CCC(=O)N2c3ccccc3Sc3ccc(C(F)(F)F)cc32)CC1`, the Potency result is “inactive”.

Take `Nc1ccc(C(=O)NCC(=O)O)cc1`: the Potency entry was “inactive”.

Take `C#C[C@]1(O)CC[C@H]2[C@@H]3CCc4cc(OC)ccc4[C@H]3CC[C@@]21C`: the Potency entry was “inactive”.

In the case of `O=C(Nc1ccc([N+](=O)[O-])cc1)Nc1ccc([N+](=O)[O-])cc1`, the Potency result is “inactive”.

In the case of `O=C(O)Cc1csc(-c2ccc(Cl)cc2)n1`, the Potency result was “inactive”.

For `CC(=O)O[C@]1(C(C)=O)CC[C@H]2[C@@H]3C=C(Cl)C4=CC(=O)CC[C@]4(C)[C@H]3CC[C@@]21C`, the Potency was 7.08 µM (active).

Take `CCNC(=O)NCc1cccc(Cl)c1`: the Potency result is “inactive”.

The record behind these values is PubChem BioAssay (NCATS).
